E coli Lon inh: inhibitors of E. coli Lon protease; P0A9M0; purified E. coli Lon protease, fluorescence polarization; inhibition, % at 7.94 µM; 0.42% of 360,000 active; AID 602123; in the data active = inhibition above about 13%, passing the limit was not always enough;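 note: 0% = enzyme with probe and DMSO and 100% = no enzyme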
EBNA-1 inhibitor: blocks EBNA-1 binding to DNA; EBNA-1 DNA binding, fluorescence polarization; inhibition, % at 14.8 µM; 0.34% of 300,000 active; AID 1950; in the data active = inhibition above about 28%
Keap1 Nrf2 FP: disrupts human Keap1 binding to Nrf2 peptide. Keap1 Kelch-Nrf2 peptide fluorescence polarization, 1536-well. inhibition, % at 9.4 µM. Q14145. 0.15% of 340,000 active; in the data active = inhibition above about 12%; inconclusive = no clear call, values can overlap the other calls; inactive = below about 7.3%;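 note: human Keap1 Kelch domain with fluorescein labeled Nrf2 9mer peptide probe; 0% = neutral control wells and 100% = peptide positive control; higher means more block of Keap1 binding to Nrf2 peptide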
LANA DNA inh: inhibitors of KSHV LANA C-terminal domain DNA binding; MBP-C-LANA/FAM-LBS DNA binding, fluorescence polarization; 0.078% of 340,000 active; inhibition, % at 9 µM;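 active = highest replicate inhibition at or above 60% at 9 µM, even if other replicates fall short; inactive = all replicates below 60% inhibition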;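 note: 0% = neutral control wells and 100% = 4 µM acridine orange control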
ZTA DNA inh: blocks Epstein-Barr virus ZTA, an EBNA-1 counter-screen. P03206. ZTA-DNA binding, fluorescence polarization. inhibition, % at 11 µM. 0.15% of 320,000 active. AID 2234; in the data active = inhibition above about 33%
Target sequence (P03206 whole entry, looked up): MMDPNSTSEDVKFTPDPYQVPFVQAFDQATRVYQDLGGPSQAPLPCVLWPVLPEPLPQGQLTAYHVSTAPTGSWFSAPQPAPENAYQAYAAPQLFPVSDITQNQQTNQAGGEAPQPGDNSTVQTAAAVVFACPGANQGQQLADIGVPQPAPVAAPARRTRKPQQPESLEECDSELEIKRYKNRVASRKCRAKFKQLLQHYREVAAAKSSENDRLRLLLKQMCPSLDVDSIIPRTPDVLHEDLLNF
EBNA-1 confirm: EBNA-1 (EBV) inhibition, confirmation; shares compounds with EBNA-1 inhibitor; Recombinant EBNA-1 DBD, Cy5-DNA fluorescence polarization; inhibition, % at 14.8 µM; 35% of 830 active; AID 2292;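 active = mean inhibition across replicates above a set limit taken from the earlier primary screen, cut at about 28% in these data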;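 note: plate controls were EBNA-1 protein with DMSO for no effect and wells lacking EBNA-1 for full effect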
ZTA counter trip: counter-screen for EBNA-1 inhibitors: Epstein-Barr virus ZTA inhibitors, triplicate. shares compounds with EBNA-1 inhibitor. Zta-ZRE DNA binding, Cy5 fluorescence polarization. inhibition, % at 11.1 µM. 830 tested, under 10 active. AID 2328;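 active = mean inhibition over triplicates above a set limit taken from the primary EBNA-1 screen, cut at about 37% in these data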;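 note: purified full length Zta protein with Cy5 labeled ZRE DNA probe; 0% = Zta with DMSO and 100% = wells lacking Zta protein; inhibitors lower polarization by freeing the labeled DNA probe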
Numbers without * were called inactive; ? = inconclusive; / = no result shown; + = active, no number. Compounds with a hit are over-represented: about 0.85% of the library has one in this group of screens.

SMILES	E coli Lon inh	EBNA-1 inhibitor	Keap1 Nrf2 FP	LANA DNA inh	ZTA DNA inh	others
CC1CCN(c2ccc3c(c2)S(=O)(=O)c2cccc(C(=O)NCc4cccc(F)c4)c2C3=O)CC1	-86	/	2	3	6
Cc1ccc(CNC(=O)C2CCN(C(=O)Nc3ccc(C)cc3)CC2)cc1	-9	/	-3	1	/
O=C(Nc1ccc(S(=O)(=O)Nc2nccs2)cc1)c1ccc(N2C(=O)c3ccccc3C2=O)cc1	-48	61*	2	2	-2	EBNA-1 confirm=25;ZTA counter trip=31
Cc1cc(-c2ccccc2C(=O)O)on1	3	-2	-7	-1	0
Cc1ccc(S(=O)(=O)Nc2ccc(-c3ccc4nncn4n3)cc2)cc1	3	-11	-1	1	-18
Cc1cccc(N2N=C(C(=O)Nc3nc(C)cs3)CCC2=O)c1	1	-9	0	3	1
O=C(NNC(=O)C(c1ccccc1)c1ccccc1)c1ccccc1O	-1	/	/	/	/
O=C(NCc1ccc(OC(F)(F)F)cc1)c1cccc2c1C(=O)c1ccc(N3CCCC3)cc1S2(=O)=O	-15	/	0	-1	/
CCOC(=O)c1[nH]c2ccccc2c1NC(=O)c1ccc2c(c1)OCO2	-6	32*	-2	0	3	EBNA-1 confirm=19;ZTA counter trip=-10
Cc1ccc(NC(=O)CC2SC(=Nc3ccc(O)cc3)NC2=O)cc1 (centres undefined)	-5	12	-3	0	20
Cc1ccc(S(=O)(=O)N2CCCCC2)cc1C(=O)NCCN1CCOCC1	-8	/	0	-4	1
Cn1c(NC(=O)c2cccc(Cn3cc(Cl)cn3)c2)nc2ccccc21	4	41*	-3	0	10	EBNA-1 confirm=34*;ZTA counter trip=-3
O=C1CCCC2=C1C(c1cccs1)Nc1ccc3ncccc3c12 (centres undefined)	-12	-3	-1	0	-7
CCc1ccccc1N(C)S(=O)(=O)c1ccc2[nH]cc(C(=O)N3CCc4ccccc43)c(=O)c2c1	-17	28*	-4	1	4	EBNA-1 confirm=3;ZTA counter trip=-1
CC(C)Cn1c(N)c(C(=O)CSc2ccc3c(c2)OCCO3)c(=O)n(C)c1=O	5	54*	1	0	-6	EBNA-1 confirm=47*;ZTA counter trip=6
CC(C)Oc1ccc(CN2CCC2(C)C(=O)NCc2cccc3ccccc23)cc1 (centres undefined)	1	/	/	/	/
Cc1nnc(NC(=O)CSc2ncnc3scc(-c4ccccc4)c23)s1	8	34*	-2	0	13	EBNA-1 confirm=29*;ZTA counter trip=-7
COC(=O)c1cn(NC(=O)/C=C/c2cc(OC)ccc2OC)c(=O)c2ccccc12	-5	42*	-6	0	7	EBNA-1 confirm=13;ZTA counter trip=2
Cc1c(C(=O)N2CCCCC2)c(S(=O)(=O)N2CCc3ccccc32)c(C)n1C	4	5	-2	0	1
Cc1ccc(NC(=O)COC(=O)c2ccc3ncsc3c2)c(C)c1	2	/	/	/	/
C[C@H](CO)N1C[C@H](C)[C@H](CN(C)C(=O)Nc2ccc(F)cc2)OCc2ccccc2-c2c(n(C)c3ccccc23)C1=O	-5	/	/	/	/
CC(C)c1ccc[n+](-c2nc([O-])sc2C=O)c1	7	5	/	/	-12
COc1ccccc1Cc1c(-c2ccccc2)nc2ccc(Br)cn12	-17	/	/	/	/
CCOC(=O)CC(NC(=O)C1c2ccccc2Oc2ccccc21)c1ccccc1Cl (centres undefined)	0	102*	0	0	-6	EBNA-1 confirm=4;ZTA counter trip=-21
O=C(NCCc1ccc(Cl)cc1)C1CCC(CNc2nc(=S)[nH]c3ccccc23)CC1 (centres undefined)	-4	30*	5	-1	5	EBNA-1 confirm=32*;ZTA counter trip=0
SMILES	E coli Lon inh	EBNA-1 inhibitor	Keap1 Nrf2 FP	LANA DNA inh	ZTA DNA inh	others
CC1=NC(C)(C)CC2CCC(O)C12 (centres undefined)	5	/	0	0	/
CCCn1cc(NC(=O)c2cc(-c3ccccc3)on2)cn1	4	9	0	0	-4
CCCCNC(=O)C1CCC(CNc2nc(=S)[nH]c3ccccc23)CC1 (centres undefined)	-4	3	2	0	6
Cc1cc(O)c2c(c1)C(=O)[C@@]13Oc4c5c(c(O)c6c(O)cc(C)cc46)C(=O)C[C@H](O)[C@H]5[C@@H]1[C@@H](O)CC(=O)C3=C2O	20*	/	0	-2	/
CCN(CC)S(=O)(=O)c1ccc(C(=O)Nc2nnc(NC(=S)Nc3ccccc3)s2)cc1	5	38*	-1	1	-23	EBNA-1 confirm=75*;ZTA counter trip=-11
CCCCN1C(=O)C(CC(=O)NC2CCCC2)CC(C(=O)N2CCOCC2)=C1C (centres undefined)	4	/	/	/	/
O=C(O)c1cc(O)c2c(c1)[C@@H]([C@H]1c3cc(C(=O)O)cc(O)c3C(=O)c3c(O[C@@H]4O[C@H](CO)[C@@H](O)[C@H](O)[C@H]4O)cccc31)c1cccc(OC3O[C@H](CO)[C@@H](O)[C@H](O)[C@H]3O)c1C2=O (some centres undefined)	-8	94*	-2	9	15
Cc1cccc(OCc2nnc(SCC(=O)Nc3cc(C)on3)n2C)c1	-4	31*	-3	-1	-4	EBNA-1 confirm=8;ZTA counter trip=14
COc1ccc(C(=O)NNC(=O)CSc2nnc(COc3ccc4ccccc4c3)n2C)cc1	-6	82*	-3	0	-1	EBNA-1 confirm=36*;ZTA counter trip=1
O=C1COc2ccc(C(=O)COC(=O)C3CCN(S(=O)(=O)c4cccs4)CC3)cc2N1	-6	35*	0	1	16	EBNA-1 confirm=18;ZTA counter trip=-2
CCOC(=O)c1[nH]c2ccc(OC)cc2c1NC(=O)c1ccc2c(c1)OCO2	9	-20	-2	0	4
CCOC(=O)c1ccc(-c2csc(NC(=O)CN3CCC(C)CC3)n2)cc1	12	43*	-4	-1	-12	EBNA-1 confirm=70*;ZTA counter trip=-1
COc1ccccc1CN(C(=O)CCl)C(C(=O)NC1CCCCC1)c1ccncc1 (centres undefined)	25*	-4	-11	2	12
O=C(CCSc1nc2ccccc2s1)N/N=C/c1c(O)ccc2ccccc12	-8	48*	-3	1	21	EBNA-1 confirm=6;ZTA counter trip=8
O=C(CC1(CC(=O)N2CCOCC2)CCCC1)Nc1ccccc1	-6	/	4	0	-1
CCOC(=O)CN(C)Cc1cn(C)nc1-c1ccc(Oc2ccccc2)cc1	-4	3	-8	-1	8
O=C(c1ccccc1NS(=O)(=O)c1ccccc1)N1CCCCCC1	-9	12	-4	1	14
COc1ccc(NC(=O)CN(C)C(=O)c2cc(-c3ccc(OC)cc3)nc3ccccc23)cc1	-5	31*	-2	1	3	EBNA-1 confirm=0;ZTA counter trip=-3
O=C(CCN1C(=O)/C(=C/c2ccco2)SC1=S)Nc1ccc(C(=O)O)c(O)c1	-27	-5	-3	88*	27
Cc1ccc(C)c(C(C)NC(=S)NCc2ccc(F)cc2)c1 (centres undefined)	6	-6	-4	-2	-14
COCCNC(=O)c1ccc(-n2c(SCc3cc(F)ccc3F)nc3ccccc3c2=O)cc1	-6	40*	-7	2	-8	EBNA-1 confirm=9;ZTA counter trip=-4
NS(=O)(=O)c1ccc(NC(=O)/C=C/c2cn(-c3ccccc3)nc2-c2cccc(Cl)c2)cc1	1	30*	-3	1	5	EBNA-1 confirm=39*;ZTA counter trip=9
CC1(Oc2cccc(C#N)c2)CCN(Cc2ccccc2OC(F)F)C1 (centres undefined)	-7	/	/	/	/
